Compound activity: PubChem, The Scripps Research Institute Molecular Screening Center
Only some compounds are listed: those with a hit (about 2.8% of all), similar ones and a draw of the others.
PAFAH2 FP inh: PAFAH2 enzyme inhibitors, primary screen, biochemical, fluorescence polarization, human | inhibition, % at 3.39 µM | recombinant PAFAH2, FP-rhodamine activity probe | AID 492956, 2010 | Platelet-activating factor acetylhydrolase 2, cytoplasmic (Homo sapiens), Q99487 | 340,000 compounds, 0.99% hits;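 active = inhibition above the mean over all tested compounds plus 3 SD, cut at about 30% in these data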;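 also: inhibitors block probe labeling of enzyme so polarization drops; 0% = enzyme with DMSO and 100% = wells lacking PAFAH2 protein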
PAFAH1B3 FP inh: PAFAH1B3 enzyme inhibitors, primary screen, biochemical, fluorescence polarization, human; 340,000 compounds, 0.28% hits; inhibition, % at 3.39 µM; AID 492972, 2010; Platelet-activating factor acetylhydrolase IB subunit alpha1 (Homo sapiens), Q15102; recombinant PAFAH1B3, FP-rhodamine probe;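 active = inhibition above the screen-wide average of all tested compounds plus 3 SD, cut at about 25% in these data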;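 also: 0% = enzyme with DMSO only and 100% = wells lacking PAFAH1B3 protein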
Target sequence (Q15102 whole entry, looked up): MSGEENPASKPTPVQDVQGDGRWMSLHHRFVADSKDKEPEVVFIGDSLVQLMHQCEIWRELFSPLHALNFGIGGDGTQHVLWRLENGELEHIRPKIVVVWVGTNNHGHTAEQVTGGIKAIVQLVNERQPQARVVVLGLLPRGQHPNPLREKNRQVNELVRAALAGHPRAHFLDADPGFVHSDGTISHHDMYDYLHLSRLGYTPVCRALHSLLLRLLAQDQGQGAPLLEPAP
pPAFAH FP inh: pPAFAH enzyme inhibitors, primary screen, biochemical, fluorescence polarization, human. recombinant pPAFAH, FP-rhodamine probe fluorescence polarization. Platelet-activating factor acetylhydrolase (Homo sapiens), Q13093. inhibition, % at 3.39 µM. 330,000 compounds, 1.5% hits;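 active = inhibition above the mean inhibition across the screen plus 3 SD, cut at about 25% in these data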;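 also: inhibitors block binding of the rhodamine activity-based probe so polarization drops; 0% = enzyme with DMSO and 100% = wells lacking pPAFAH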
Fam108B counter: mouse Fam108B serine hydrolase inhibitors, primary screen, counter-screen for RBBP9 inhibitor project, biochemical, fluorescence polarization. recombinant Fam108B, FP-Rh probe fluorescence polarization. 300,000 compounds, 0.33% hits. inhibition, % at 9.51 µM;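 active = inhibition above the screen mean inhibition plus 3 SD, computed separately per campaign, cut at about 18% in these data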;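 also: inhibitors lower polarization as less probe binds the enzyme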
PME-1 primary: PME-1 inhibitors via competitive probe labeling, primary screen, biochemical, fluorescence polarization, FP-Rh probe, HTS | Protein phosphatase methylesterase 1 (Homo sapiens), Q9Y570 | recombinant PME-1 | inhibition, % at 5.9 µM | 320,000 compounds, 0.53% hits;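 active = inhibition above the campaign mean of all compounds plus 3 SD, cut at about 26% in these data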;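 also: competitive labeling of PME-1 active site by serine hydrolase directed probe; 0% = PME-1 with DMSO and 100% = wells lacking PME-1 enzyme; inhibitors block probe labeling so polarization falls and inhibition rises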
Target sequence (Q9Y570 whole entry, looked up): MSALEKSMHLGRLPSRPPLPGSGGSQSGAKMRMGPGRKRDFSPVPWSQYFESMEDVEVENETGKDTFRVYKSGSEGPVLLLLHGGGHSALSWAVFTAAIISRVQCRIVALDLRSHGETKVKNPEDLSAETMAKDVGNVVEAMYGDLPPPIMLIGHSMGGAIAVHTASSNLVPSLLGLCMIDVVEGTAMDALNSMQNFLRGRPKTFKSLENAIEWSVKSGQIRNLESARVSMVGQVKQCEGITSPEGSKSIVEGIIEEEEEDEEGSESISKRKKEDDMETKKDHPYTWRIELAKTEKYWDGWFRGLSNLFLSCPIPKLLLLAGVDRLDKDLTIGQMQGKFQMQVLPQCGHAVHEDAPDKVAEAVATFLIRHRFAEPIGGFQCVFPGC
PAFAH1B2 FP inh: PAFAH1B2 enzyme inhibitors, primary screen, biochemical, fluorescence polarization, human; Platelet-activating factor acetylhydrolase IB subunit alpha2 (Homo sapiens), P68402; recombinant PAFAH1B2, FP-rhodamine activity probe; inhibition, % at 3.39 µM; 340,000 compounds, 1.2% hits; AID 492953, 2010;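 active = inhibition above the mean of all tested compounds plus 3 SD, cut at about 24% in these data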;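 also: 0% = enzyme with DMSO and 100% = wells lacking PAFAH1B2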
PAFAH2 confirm: PAFAH2 enzyme inhibitors, confirmation, biochemical, fluorescence polarization, human | shares compounds with PAFAH2 FP inh | recombinant PAFAH2, FP-rhodamine activity probe | inhibition, % at 3.39 µM | 2,300 compounds, 65% hits | AID 493030, 2011;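 active = mean inhibition over three repeats above a set limit taken from the earlier primary screen, cut at about 30% in these data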;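 also: inhibitor blocks binding of rhodamine activity probe so polarization falls; 0% = enzyme with DMSO and 100% = wells lacking PAFAH2 protein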
* hit, by the source's call; . = not tested or not shown.

SMILES | PAFAH2 FP inh | PAFAH1B3 FP inh | pPAFAH FP inh | Fam108B counter | PME-1 primary | PAFAH1B2 FP inh | PAFAH2 confirm
COc1cccc(NC(=O)COC(=O)C2CCCCC2)c1 | 82* | 8 | 7 | . | . | 7 | 63*
O=C(COC(=O)c1ccco1)Nc1ccc2c(c1)OCCO2 | 51* | 10 | 0 | 2 | -2 | 0 | 37*
O=C(COC(=O)CC1CC2CCC1C2)Nc1c(F)cccc1F (configuration not stated) | 22 | 0 | 24 | -5 | 0 | 3 | .
Cc1cccc(C(=O)O/N=C2\CCS(=O)(=O)c3sccc32)c1 | 78* | 7 | 16 | -1 | 4 | 4 | 77*
Cc1ccccc1OCCOc1cccc(/C=N/NC(=O)Cc2nnc(N)s2)c1 | 33* | -4 | 9 | 1 | -16 | 4 | 16
CCCCn1c(NC(=O)CC)c(C#N)c2nc3ccccc3nc21 | -10 | -6 | 1 | -3 | 2 | 8 | .
O=[N+]([O-])c1cccc(SSc2cccc([N+](=O)[O-])c2)c1 | 4 | 4 | . | . | . | 2 | .
O=C(COC(=O)/C=C/c1ccco1)Nc1cc(S(=O)(=O)N2CCOCC2)ccc1Cl | 42* | -2 | 6 | . | . | 2 | 37*
O=C(COC(=O)c1c(Cl)cccc1Cl)Nc1ccccc1Br | 3 | -7 | 4 | 4 | -2 | 4 | .
CCc1cc2c(=O)oc(-c3ccc(F)cc3)nc2s1 | 82* | -2 | 14 | -11 | -10 | -6 | 84*
CCN(Cc1ccccc1)C(=O)C(=O)c1cn(CC(=O)N2CCCC2)c2ccccc12 | 3 | 0 | 3 | -2 | 2 | 7 | .
O=C(NNC(=O)c1ccccc1-n1cccc1)c1ccc(Cl)nc1 | 5 | 12 | 4 | . | -1 | -3 | .
Clc1ccccc1Cc1noc(CN2CCN(Cc3ccccn3)CC2)n1 | 33* | 7 | 8 | -1 | -8 | 11 | 9
COc1ccccc1N(CC(=O)N/N=C(\C)c1ccc(F)cc1)S(=O)(=O)c1ccccc1 | 0 | 5 | 4 | . | -3 | -1 | .
Oc1ccc(Br)cc1CNc1cccc2cccnc12 | -4 | 16 | 24 | 4 | 11 | 7 | .
NS(=O)(=O)c1ccc(-c2ccc(/C=N/Nc3ccc(C(=O)O)cc3)o2)cc1 | 3 | 5 | 21 | 5 | -12 | 8 | .
Cn1cnc([N+](=O)[O-])c1S(=O)(=O)Oc1ccc(Cl)cc1 | 1 | 0 | . | . | . | 9 | .
O=C1C=CN2CCCCC2CC1 (configuration not stated) | 5 | 5 | 2 | . | . | 1 | .
Cc1c(N=Nc2c(-c3ccc([N+](=O)[O-])cc3)[nH]n(C(N)=S)c2=O)cccc1[N+](=O)[O-] | 55* | 15 | . | . | . | 15 | 36*
CCN(C[C@H]1N[C@@](Cc2ccccc2)(C(=O)OC)[C@H]2C(=O)N(C)C(=O)[C@@H]12)C(C)=O | 7 | 12 | 1 | . | . | 2 | .
O=[N+]([O-])c1cccc(-c2cc(C(F)(F)F)n3nc(-c4ccccc4)cc3n2)c1 | -6 | 8 | -1 | 9 | 1 | 6 | .
CN(c1ccccc1)S(=O)(=O)c1ccc2c(c1)oc(=O)n2C | 1 | 4 | -1 | 0 | 2 | 6 | .
C/C(=N/OC(=O)C1CC1)c1cc(-c2ccc(Cl)cc2)no1 | 73* | 12 | 2 | 5 | -1 | 7 | 61*
Cc1ccc(C(=O)OCC(=O)NC2CCCCCC2)c(C)c1 | 86* | 4 | . | . | . | 2 | 78*
O=C(Cc1ccccc1F)Nc1ccc(SC(F)F)cc1 | 1 | -3 | 8 | 0 | 5 | 5 | .
SMILES | PAFAH2 FP inh | PAFAH1B3 FP inh | pPAFAH FP inh | Fam108B counter | PME-1 primary | PAFAH1B2 FP inh | PAFAH2 confirm
O=C(COC(=O)C1CCCCC1)Nc1cccc(Br)c1 | 77* | 4 | 7 | . | 3 | -2 | 71*
CC(NC(=O)COC(=O)c1ccc(N2CCCC2=O)cc1)c1ccc(F)cc1 (configuration not stated) | 78* | 4 | 4 | . | . | 3 | 68*
O=C(COC(=O)c1ccc2c(c1)OCCO2)NCCc1ccc(F)cc1 | 68* | -2 | 10 | . | . | 1 | 54*
O=C(COC(=O)/C=C/c1cccs1)Nc1ccc(F)cc1 | 82* | 6 | 7 | . | -2 | 2 | 82*
Cc1cc(C)cc(NC(=O)COC(=O)c2n[nH]c3ccccc23)c1 | 70* | 5 | -10 | -2 | -28 | 3 | 65*
O=C(COC(=O)c1ccco1)NC1CCCCC1 | 80* | -1 | 10 | -5 | 0 | -5 | 68*
CCOC(=O)c1cc([N+](=O)[O-])cc([N+](=O)[O-])c1Sc1ncnc2nc[nH]c12 | 8 | 12 | . | . | . | 2 | .
CSc1nc(N)nc2c1ncn2CC(=O)N[C@H](CO)Cc1c[nH]c2ccccc12 | 38* | -1 | 3 | . | . | 7 | 3
CCOc1ccccc1/C=N/NC(=O)c1cccc(S(=O)(=O)N(CC)CC)c1 | -3 | 1 | -1 | -2 | 3 | -1 | .
COc1ccc(CCNC(=O)COC(=O)c2ccc(N3CCCC3=O)cc2)cc1 | 56* | 3 | 2 | 0 | -3 | 8 | 40*
CCC1CN(S(=O)(=O)c2ccc3c(c2)NC(=O)CC(=O)N3)c2cc(Cl)ccc2O1 (configuration not stated) | 45* | 5 | 2 | -2 | 16 | 11 | 20
COc1cccc(NC(=O)COC(=O)c2ccccc2C(=O)N(C)c2ccccc2)c1 | 71* | 3 | 4 | . | 5 | 0 | 69*
CC(=O)Nc1ccc(C(=O)OCC(=O)NCc2ccccc2)cc1 | 55* | 8 | -6 | 9 | -2 | 2 | 46*
O=C(COC(=O)/C=C/c1ccc(F)cc1)Nc1ccc(Cl)cn1 | 30* | 7 | 2 | -4 | -3 | -2 | 22
COC(=O)c1cccc(Cn2c(Cl)c(/C=N/Nc3ccccc3C)sc2=O)c1 | 7 | 5 | 0 | 17 | 2 | 1 | .
CCCS(=O)(=O)c1ccc(COC(=O)c2ccc(NC(C)=O)cc2)cc1 | 30* | 9 | -2 | -1 | -3 | -4 | 24
O=C(COC(=O)C1CCCCC1)Nc1cccc(F)c1 | 89* | 4 | 10 | . | . | -1 | 79*
C=CCSC1=N/C(=C\c2cc(OCC)c(OC(C)=O)c([N+](=O)[O-])c2)C(=O)S1 | 60* | 8 | 10 | 12 | 64* | 15 | 65*
C/C(=N\N=C(/C)c1cccc(N)c1)c1cccc(N)c1 | . | . | 3 | -1 | 8 | . | .
